From PubChem BioAssay
This is a sample that favours compounds with a hit; in the whole collection about 3.5% have one here.
GPR151 ag – human GPR151 activation; hit rate 1% among 650,000; Q8TDV0; PathHunter beta-arrestin GPR151 cells, luminescence; activation, % at 11.2 µM; in the data active means activation above about 4.9%;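 further: 0% = median of compound wells and 100% = cells with positive control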
TEAD-YAP inh – TEAD-YAP interaction inhibition; hit rate 1.4% among 640,000; inhibition, % at 9.12 µM; AID 1259422; HEK-TIYL cells, TEAD-Gal4/YAP UAS-luciferase luminescence; in the data active means inhibition above about 32%;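 further: 0% = median of test compound wells and 100% = reference inhibitor wells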
FBW7 activator – human FBW7 E3 ligase activation, primary screen. Q969H0. AlphaScreen FBW7–phospho-cyclin E peptide binding, activator screen. normalized activity (activation), % at 26.1 µM. hit rate 0.13% among 650,000. AID 1259310; in the data active means normalized activity above about 1.9%;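 further: purified mutant Fbw7 with reduced substrate affinity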
Target sequence (Q969H0 whole entry, looked up): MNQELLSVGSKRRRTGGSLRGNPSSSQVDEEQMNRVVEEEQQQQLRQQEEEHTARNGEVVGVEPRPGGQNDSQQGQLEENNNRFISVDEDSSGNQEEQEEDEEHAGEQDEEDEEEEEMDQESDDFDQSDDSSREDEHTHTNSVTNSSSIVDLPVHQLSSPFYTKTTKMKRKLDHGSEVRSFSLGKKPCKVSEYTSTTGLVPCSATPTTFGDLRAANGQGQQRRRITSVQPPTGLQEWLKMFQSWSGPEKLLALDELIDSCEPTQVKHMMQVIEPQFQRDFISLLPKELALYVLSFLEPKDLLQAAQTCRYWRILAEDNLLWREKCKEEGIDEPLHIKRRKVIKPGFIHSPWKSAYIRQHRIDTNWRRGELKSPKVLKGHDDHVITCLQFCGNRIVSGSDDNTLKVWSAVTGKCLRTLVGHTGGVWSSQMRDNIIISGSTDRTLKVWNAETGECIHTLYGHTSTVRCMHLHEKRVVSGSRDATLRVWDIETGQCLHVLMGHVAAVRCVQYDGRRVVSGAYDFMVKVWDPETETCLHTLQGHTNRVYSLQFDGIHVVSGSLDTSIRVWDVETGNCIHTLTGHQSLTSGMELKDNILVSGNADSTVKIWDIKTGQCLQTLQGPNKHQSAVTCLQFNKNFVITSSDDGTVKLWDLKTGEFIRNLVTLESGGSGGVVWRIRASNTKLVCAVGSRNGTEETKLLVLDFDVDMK
MITF primary – blocks human microphthalmia-associated transcription factor | O75030 | AlphaScreen MITF homodimerization, bead proximity signal | inhibition, % at 2.6 µM | hit rate 0.91% among 650,000 | AID 1259374; in the data active means inhibition above about 50%;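 further: 0% = vehicle wells with protein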
MITF confirm – human MITF inhibition, confirmation | shares compounds with MITF primary | AlphaScreen MITF homodimerization, biotin/His-MITF beads | inhibition, % at 2.6 µM | hit rate 16% among 4,700 | AID 1259372;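 active means inhibition above a cutoff derived from the DMSO control wells, cut at about 28% in these data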;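 further: 0% = MITF dimer wells with DMSO only; inhibitors lower the bead chemiluminescence by keeping MITF from dimerizing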
AS interf ctr – optically interferes with AlphaScreen signal. inhibition, % at 2.6 µM. hit rate 7.6% among 4,700. shares compounds with MITF primary. AID 1259376. LysRS AlphaScreen counterscreen, signal interference, triplicate;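 active means inhibition above a cutoff derived from the DMSO control wells, cut at about 30% in these data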
Numbers without * were called inactive; x = not tested or not shown.

SMILES | GPR151 ag | TEAD-YAP inh | FBW7 activator | MITF primary | MITF confirm | AS interf ctr
CCc1ccc(S(=O)(=O)N(C(=O)c2ccccc2Cl)c2ccc3oc(C)c(C(C)=O)c3c2)cc1 | 0.8 | 2.1 | 0.1 | -0.9 | x | x
COc1ccc(CN2CCN(Cc3ccco3)CC2)cc1OC | 0.7 | 2.1 | 0.1 | 71.2* | -16.3 | 2.3
O=C(c1ccc(C(=O)n2nnc3ccccc32)cc1)n1nnc2ccccc21 | -1.1 | -8.3 | -0.1 | 3.2 | x | x
Cc1cccc(N=C2NC(=O)/C(=C\c3ccc(O)c(Br)c3)S2)c1 | -1.2 | -1.0 | 0.2 | -17.2 | x | x
COc1ccc(CCNC(=O)CCn2c(SCC(=O)Nc3cccc(C(F)(F)F)c3)nc3ccccc3c2=O)cc1OC | 1.0 | 4.1 | 0.2 | 56.4* | -9.4 | -1.7
COc1ccc(S(=O)(=O)Nc2cccc(N(C)S(C)(=O)=O)c2)cc1C | -1.4 | 12.0 | 0.2 | 8.8 | x | x
COc1ccc(C(=O)Nc2ccccc2)cc1S(=O)(=O)Nc1cc(C)on1 | 1.1 | -2.4 | -0.1 | 69.3* | 3.1 | 13.9
CCOc1c(O)ccc(/C=C2\C(=O)Nc3ccc(Br)cc32)c1[N+](=O)[O-] | -0.3 | -1.0 | 0.1 | 64.6* | 1.8 | 22.7
O=C(c1cc(F)cc(F)c1)N1CC[C@@H](c2ccccc2)[C@H](O)C1 | -0.6 | -3.2 | 0.0 | 53.2* | -2.5 | 6.9
Cn1c(=O)cc(N2CCN(c3ccc(F)cc3)CC2)[nH]c1=O | 4.7 | 1.2 | 0.0 | -13.8 | x | x
CCN(CC)c1ccc(NS(=O)(=O)c2ccc(Br)cc2)cc1 | -0.3 | 6.0 | -0.3 | 6.3 | x | x
O=C(CN1CCCC1)Nc1ccc(N2CCCCC2)cc1 | -1.7 | -11.8 | -0.1 | -11.9 | x | x
CCC(=O)c1ccccc1OCCN1CCN(CC)CC1 | 2.8 | -2.4 | -0.2 | 68.2* | 14.5 | 17.6
N#CCCN(CC(=O)c1ccc(Br)cc1)Cc1ccco1 | -0.5 | -4.7 | -0.1 | 62.6* | 0.3 | 9.1
CCN(C(=O)Cn1ncc2c1-c1cc(C)ccc1OC2)c1cc(OC)ccc1OC | 2.9 | 10.2 | 0.2 | 70.5* | 5.5 | 18.2
COc1ccc(C(=O)N2CCN(Cc3cccc4ccccc34)CC2)cc1 | 3.4 | 7.4 | -0.2 | 59.2* | 6.0 | -4.2
COc1ccc(C(=O)N2CCN(Cc3c[nH]c4ccccc34)CC2)cc1 | -0.1 | 16.4 | 0.0 | 76.5* | -11.9 | -6.3
C/C(=C\c1ccco1)CN1CCc2nnc(CNC(=O)Cc3cccc(F)c3)n2CC1 | 0.9 | 10.5 | 0.0 | 9.6 | x | x
O=C(CCc1ccccc1)Nc1ccnn1C1CCN(C(=O)C2CCC2)CC1 | 0.9 | 3.2 | 0.1 | -3.0 | x | x
Cc1ccc(C(=O)Oc2coc(CSc3nc(C)cc(C)n3)cc2=O)cc1 | -2.5 | -1.0 | 0.1 | 55.5* | 11.6 | 15.3
CCCNc1nc(-c2ccc(N3CCOCC3)nc2)nc2c1ncn2-c1ccccc1 | -1.6 | 6.6 | 0.2 | 16.4 | x | x
Cc1ccc(NC(=O)CC2Sc3ccccc3NC2=O)c(C)c1 (stereo not given) | -0.5 | 16.2 | 0.0 | 7.1 | x | x
Cn1c(CN2CCN(C(=O)CN3C(=O)CCC3=O)CC2)nc2ccccc21 | 3.0 | 0.5 | -0.2 | 53.9* | 2.1 | 11.7
CC(CC(=O)Nc1ccccc1)NC1CCN(Cc2ccccc2)CC1 (stereo not given) | 0.5 | -0.1 | 0.0 | 66.4* | 15.1 | 9.6
CCCNS(=O)(=O)c1ccc(F)c(C(=O)Nc2cc(C)ccc2OC)c1 | 0.1 | -2.1 | -0.1 | -3.2 | x | x
SMILES | GPR151 ag | TEAD-YAP inh | FBW7 activator | MITF primary | MITF confirm | AS interf ctr
CC(=O)c1ccc(OCCN2CCN(C)CC2)cc1 | -0.8 | -2.9 | -0.3 | 66.5* | 10.7 | 20.4
Cc1ccc(CN2CCNC(=O)C2CC(=O)N(C)CCc2cnn(C)c2)cc1 (stereo not given) | 0.2 | 0.8 | -0.2 | 8.6 | x | x
COc1ccc(CC2(CCC(=O)N3CCCCC3CO)CCC(=O)N2)c2ccccc12 (stereo not given) | -0.6 | -6.0 | -0.1 | 2.1 | x | x
CCCN(CCC)C(=O)C(C)Oc1ccccc1 (stereo not given) | 4.7 | 4.5 | 0.1 | 18.1 | x | x
OCCC1CN(Cc2ccccc2Cl)CCN1Cc1cccs1 (stereo not given) | 2.7 | -10.1 | 0.3 | 4.3 | x | x
O=C(N/N=C(\c1ccccc1)c1cccnc1)c1ccc2c(c1)OCO2 | 0.7 | -14.2 | 0.0 | -10.2 | x | x
CC1CCCC(NC(=O)C2N(Cc3ccc(Cl)cc3)C(=O)C3C(C(=O)Nc4ccc(Cl)cc4)C4C=CC32O4)C1C (stereo not given) | 0.5 | -2.8 | -0.2 | 3.6 | x | x
O=C(O)Cc1cc(=O)n(-c2ccccn2)[nH]1 | -0.9 | -3.8 | -0.6 | 116.7* | 117.5* | 100.3*
COc1ccc(CCC(=O)N2CCC(Cn3c(C)nc4ccccc43)CC2)cc1 | 0.6 | 14.6 | -0.5 | 77.8* | 16.3 | 17.6
CC(C)(C)n1nc(Cc2cccc3ccccc23)c2c(N)ncnc21 | 1.2 | x | x | -2.2 | x | x
O=C(Oc1cccc2cccnc12)c1ccc(F)cc1 | 0.6 | -5.0 | 0.5 | 13.8 | x | x
Oc1ccccc1C1=NNC(c2ccc(Br)cc2)C1 (stereo not given) | -1.0 | -55.8 | -0.1 | -10.2 | x | x
COc1ccccc1COCC(O)CNCC1(N2CCCCC2)CCCCC1 (stereo not given) | 2.0 | 5.1 | -0.2 | 68.5* | -7.0 | -1.8
CCC(=O)Nc1c(C)nn(-c2ccc(C)c(C)c2)c1C | -0.7 | -26.9 | 0.0 | -1.5 | x | x
c1ccc(-c2cc3c(NCCCN4CCOCC4)ncnc3s2)cc1 | -1.5 | -7.5 | -0.3 | 61.0* | -0.9 | -3.1
O=C1OC(c2ccc([N+](=O)[O-])cc2)=N/C1=C\c1ccccc1 | -0.8 | -3.7 | -0.1 | 9.5 | x | x
CN(Cc1c(F)cccc1Cl)C(=O)CSc1nnc(N)s1 | 0.5 | 5.9 | -0.1 | -11.8 | x | x
O=C(NCCOc1ccccc1)c1ccc(-c2ccc(N3CCOCC3)nc2)s1 | -12.4 | -31.6 | 0.3 | 79.5* | 3.3 | 2.4
O=c1nc(SCc2ccccc2)c2c(n1CCCO)CCCC2 | -1.2 | 2.0 | 0.2 | 80.3* | -3.0 | 4.8
CCc1ccc(NC(=O)CSc2nnc(-c3ccc(N)cc3)n2C)cc1 | -0.2 | -6.0 | 0.0 | 7.4 | x | x
FC(F)(F)c1ccccc1CN1CCN(Cc2ccc3ccccc3c2)CC1 | 1.2 | 5.9 | -0.2 | 83.1* | 18.5 | 22.7
CN(CCc1ccccn1)S(=O)(=O)c1ccc(F)cc1 | 1.3 | -2.5 | 0.0 | 75.3* | 2.4 | 1.8
O=C(COc1ccccc1N1C(=O)c2ccccc2C1=O)c1ccc(F)cc1 | 2.3 | -4.7 | 0.1 | 60.2* | 1.7 | 6.2
O=C1CCCc2c1sc1nc3n(c(=O)c21)CCCCC3 | -0.8 | -44.2 | -0.2 | -2.5 | x | x
c1ccc(-c2cc(N3CCC4(CC3)OCCO4)nc(-c3ccccn3)n2)nc1 | 0.7 | 67.8* | -0.8 | 114.5* | 116.2* | 100.3*
c1ccc(Cc2nc3cnccn3c2NCc2ccc3c(c2)OCO3)cc1 | 0.1 | 3.3 | 0.2 | 67.7* | 7.0 | 10.1
Cc1cc(C)nc(-n2nc(C)cc2C)n1 | 0.5 | -6.3 | -0.1 | 1.9 | x | x
COc1ccc(OCCCN2CC(C)OC(C)C2)cc1 (stereo not given) | 0.9 | 3.0 | -0.2 | 25.4 | x | x
